# The list is not random: actives were taken first. Their share in the collection is about 9.2%.
# NPC1 promoter act – NPC1 promoter activation; Huh7 NPC1 promoter luciferase reporter, 24 h; Potency, µM (titrated, usually from 9.22 µM), for inactives: at the highest dose activation, actives largely listed as activators; hit rate 2.4% among 320,000; also: % of control where 0% means no effect; nearly all actives have a fitted effect of over 60% in size
#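 Luminescence read-out of NPC1 promoter-driven luciferase in stably transfected Huh7 cells; compounds delivered in DMSO and left 24 h at 37C, 5% CO2, qHTS titration format.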
# ELG1 repair inh – ELG1-dependent DNA repair inhibition. HEK293T ELG1-luciferase reporter, luminescence, 16 h; DNA damage induced by 5-fluorouridine. Potency, µM (titrated, usually from 46.1 µM), inactives show top-dose activity change, negative = inhibition, most hits filed as inhibitors. hit rate 2.3% among 330,000; also: % is scaled to controls: 0 for no effect and ±100 for the full control effect; nearly all actives have a fitted effect of over 55% in size
#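 DMSO vehicle served as the neutral condition. Each well held 2,000 cells given 5-fluorouridine plus compound; after 16 hr at 37 °C/5% CO2, ONE-Glo was added and luciferase measured 30 min later.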
# FLuc counter – firefly luciferase modulation, counter-screen for miR-21 project. hit rate 6.9% among 360,000. P08659. purified FLuc, Km substrates, luminescence inhibition. Potency, µM (highest dose often 57.5 µM), without a hit: top-dose activity change, negative = inhibition, usual class: inhibitors;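 also: plate controls were vehicle for no effect and reference inhibitor for full effect; nearly all actives have a fitted effect of over 55% in size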
# Target sequence (P08659 whole entry, looked up): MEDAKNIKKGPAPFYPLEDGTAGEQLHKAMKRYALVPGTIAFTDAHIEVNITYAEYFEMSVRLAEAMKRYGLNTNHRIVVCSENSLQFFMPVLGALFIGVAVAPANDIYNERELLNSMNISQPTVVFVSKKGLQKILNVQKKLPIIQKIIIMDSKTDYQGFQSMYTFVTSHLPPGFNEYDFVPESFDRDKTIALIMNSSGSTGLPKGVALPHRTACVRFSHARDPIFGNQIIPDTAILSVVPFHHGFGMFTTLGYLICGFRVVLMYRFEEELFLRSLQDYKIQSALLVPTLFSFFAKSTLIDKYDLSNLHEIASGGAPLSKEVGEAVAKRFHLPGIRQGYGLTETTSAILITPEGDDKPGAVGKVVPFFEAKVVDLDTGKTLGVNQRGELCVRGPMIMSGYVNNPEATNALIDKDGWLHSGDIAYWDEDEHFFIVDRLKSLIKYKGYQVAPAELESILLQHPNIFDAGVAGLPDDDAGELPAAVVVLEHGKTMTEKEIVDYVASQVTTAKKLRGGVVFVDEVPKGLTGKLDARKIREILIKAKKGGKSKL
#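 Purified P. pyralis luciferase, 10 nM final, with Km-level 10 uM D-luciferin and 10 uM ATP in 50 mM Tris acetate pH 7.5, 10 mM Mg acetate, 0.01% Tween-20, 0.05% BSA; 6-point qHTS titration about 60 µM downward; luminescence read.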
# ELG1 genotox – induces genotoxicity in HEK293T cells with luciferase-tagged ELG1; HEK293T ELG1-luciferase reporter, luminescence, 16 h; hit rate 1.3% among 330,000; Potency, µM (highest dose often 46 µM), for the others: at the highest dose activity change, positive = activation, actives largely listed as activators; AID 504466; also: % of control where 0% means no effect; nearly all actives have a fitted effect of over 60% in size
#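 DMSO vehicle served as control against compound-treated ELG1-luciferase HEK293T cells; exposure lasted 16 hr at 37 °C and 5% CO2, followed by ONE-Glo luminescence detection after 30 min.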
# Rab9 prom act – activators of Rab9 promoter; hit rate 2.8% among 320,000; Huh7 Rab9 promoter-luciferase reporter, luminescence, 24 h; Potency, µM (highest dose often 9.22 µM), without a hit: top-dose activation, negative = inhibition, actives largely listed as activators; AID 485297; also: % of control where 0% means no effect; nearly all actives have a fitted effect of over 60% in size
#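 Quantitative HTS format; Huh7 Rab9-luciferase reporter cells (1500/well) receive compound 2 h post-plating, incubate 24 h at 37 °C, then get luciferase reagent for 10 min before luminescence reading.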
# SMN2 splice enh – enhancers of SMN2 splice variant expression. HEK293 SMN2-luciferase splicing reporter, luminescence, 30-36 h. Potency, µM (highest dose often 46.1 µM), inactives show at the top dose activity change, positive = activation, actives largely listed as activators. hit rate 2.8% among 210,000; also: % of control where 0% means no effect; nearly all actives have a fitted effect of over 55% in size
#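 qHTS luciferase splicing reporter: luminescence rises when SMN2 exon 7 is included in transfected HEK293 cells. Compound exposure lasted 30-36 h at 37C, with 4.5 mM final sodium butyrate as control, followed by a ONE-Glo read.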
# Active calls of the source: *; ? = inconclusive; · = not tested or not shown; [ ] = another dose, or the depositor's remark. Calls follow the shape of the dose curve; as a rule, active = well fitted curve in the direction sought with a large enough effect; inconclusive = small, poorly fitted or top-dose-only effect, or another doubt; inactive = no such curve, though single readings can be large; an effect the other way counts as inactive or inconclusive. Potency is read from the fitted curve at half-maximal effect.
SMILES,NPC1 promoter act,ELG1 repair inh,FLuc counter,ELG1 genotox,Rab9 prom act,SMN2 splice enh
COc1ccc(C2CC(c3ccccc3)=NN2c2ccc(N)cc2)cc1 (stereo not given),-5%,-22%,9.5µM*,13%,4%,8%
COc1cccc(Nc2nc(-c3ccc(O)cc3)cs2)c1,?,26%,15µM*,?,10%,1%
Cc1cc(C)cc(Nc2ncnc3c2nc2n3CCCC2)c1,·,·,-13%,·,·,·
O=C(O)c1ccc(/C=N/Nc2ncc(Cl)cc2Cl)cc1,16%,?,?,8%,26%,·
CCOc1ccc2cc(C(=O)c3ccccc3)c(=O)oc2c1,30%,?,-7%,?,?,?
Cc1ccc(CN=C(Nc2ccccc2)NC2CCCCC2)cc1,1%,-13%,0%,-7%,-1%,·
CC(=O)N(C1=C(N)C(=O)c2ccccc2C1=O)C(C)C,-8%,23µM*,-3%,-7%,-23%,-26%
CCn1c(CSCc2ccc(F)cc2)nnc1SCC(=O)N1CCN(c2ccccc2)CC1,5%,13µM*,1%,-5%,-1%,-35%
COc1cc(C(=O)Nc2cccc(-c3nnc(-c4ccco4)o3)c2)ccc1OC(C)=O,0%,?,15µM*,-6%,-1%,0%
COC(Cn1c2c(c3cc(C)ccc31)CCCC2NCc1ccccc1)OC (stereo not given),0%,?,3%,-6%,-3%,·
CC1CCN(c2ccc(-c3cccc(NC(=O)C(F)(F)F)c3)nn2)CC1,?,?,0.24µM*,0.13µM*,0.32µM*,·
Oc1ccc(-c2cn3cc(C(F)(F)F)ccc3n2)cc1,0.79µM*,?,0.67µM*,2.1µM*,0.5µM*,0.89µM*
CC(C)c1ccc(CNNC(=O)c2ccccc2)cc1,?,?,?,13%[9.26 µM],?,·
Cc1c(NC(=S)NC(=O)c2cc3ccccc3o2)cccc1C(=O)O,4µM*,?,?,-2%,1.8µM*,·
O=C(NC1CCCCCCC1)c1ccccc1O,4µM*,?,15µM*,16%,3.5µM*,5%
O=C(O)CC/C(=N\NC(=O)CNC(=O)c1ccc(F)cc1)c1ccccc1,-7%,14%,2%,0%,6%,·
CCN(CC)CCN1C(=O)c2ccccc2NC1c1ccc(N(C)C)cc1 (stereo not given),3%,?,24µM*,1%,9%,-3%
Nn1c(SCC(=O)Nc2ccc3c(c2)OCO3)nnc1C1CC1,-1%,1%,0%,-2%,-3%,0%
CCCc1cc2c(=O)c(-c3ccc4c(c3)OCCO4)coc2cc1OC(=O)c1ccco1,1.3µM*,?,5.4µM*,18%,1.6µM*,?
Cc1ccc(/C=C/C(=O)OCC(=O)c2ccc3c(c2)NC(=O)CO3)o1,·,12µM*,·,-4%,·,·
CCn1c(=O)n(CC)c2cc(N3CCCC3)c(NC(=O)c3c(F)cccc3F)cc21,1%,?,-1%,-6%,-6%,·
Cc1cc(NC(=O)CCC(=O)NNC(=O)c2ccc(C(C)(C)C)cc2)no1,4%,?,2.4µM*,8%,11%,5%
CCCn1nc(C(=O)NNC(=O)c2ccc(C)c(C)c2)c2ccccc2c1=O,·,?,·,-2%,·,·
CCCn1nc(C(=O)N2CCN(S(=O)(=O)c3ccc(C)c(C)c3)CC2)c2ccccc2c1=O,-1%,23µM*,0%,-9%,-5%,·
CC(C)C(=O)Nc1nc(-c2ccc3c(c2)CCN3C(=O)C2CC2)cs1,?,30%,15µM*,4%,?,·
SMILES,NPC1 promoter act,ELG1 repair inh,FLuc counter,ELG1 genotox,Rab9 prom act,SMN2 splice enh
CSc1ncccc1C(=O)OCC(=O)N(C)C,-1%,6%,-1%,1%,-2%,26%
O=C(Nc1nc2ccccc2s1)NC1CCCCC1,1.4µM*,?,1.9µM*,?,0.63µM*,·
O=C(CSc1nnc(-c2ccccc2)c(-c2ccccc2)n1)Nc1ccc(Br)cn1,-1%,?,1%,-1%,-5%,-48%
O=C(c1cccc(F)c1)N1CCc2ccccc2C1,2%,0%,?,12%,18%,?
COc1cccc(CNc2ccc3c(c2)nc(C)n3C)c1OC,?,9%,24µM*,?,?,·
O=C(N/C(=C\c1cccc([N+](=O)[O-])c1)C(=O)N1CCCCC1)c1cccs1,-2%,?,-1%,0%,0%,9%
COC(=O)c1[nH]c2ccc(Br)cc2c1NC(=O)CN1CCN(C2CCCCC2)CC1,-3%,?,-1%,?,-5%,14%
CC(=O)NCCc1nc2ccccc2n1CCCCOc1ccc(Cl)cc1,·,·,4%,·,·,-44%
CCN(CC)S(=O)(=O)c1ccc(OC)c(NC(=O)c2cccs2)c1,-1%,-10%,7%,-12%,1%,·
Cc1onc(-c2ccccc2)c1C(=O)NC(=S)NNC(=O)c1ccncc1,0%,0%,0%,-1%,-5%,6%
Cc1ccc(C(=O)Nc2cc(-c3nc4cc(Cl)ccc4o3)ccc2C)c(C)c1,·,·,5%,·,·,-8%
CCc1c(C)nc2c(Br)cccc2c1SCCC#N,-2%,-20%,-17%,-4%,-2%,-15%
COc1cccc(C2CC(=O)C3=C(C2)Nc2ccccc2N(C(=O)CCC(=O)O)C3c2ccc(F)cc2)c1 (stereo not given),-3%,-3%,?,0%,2%,·

# High-throughput results: PubChem BioAssay, National Center for Advancing Translational Sciences (NCATS)
